Experiment [1] has as its target Tyrosine-protein kinase Fer (Homo sapiens) (UniProt P16591). The conditions noted are these: at 1 µM.
For experiment [2], the target named is Tyrosine-protein kinase Fes/Fps (Homo sapiens) (UniProt P07332). The following applies: at 0.1 µM.
The target is the same in experiment [3]. The following applies: at 1 µM.
Experiment [4] concerns the target Fibroblast growth factor receptor 1 (Homo sapiens) (UniProt P11362). The following applies: at 0.1 µM.
For experiment [5] the target is unchanged. The following applies: at 1 µM.
Experiment [6] has as its target Fibroblast growth factor receptor 2 (Homo sapiens) (UniProt P21802). The conditions noted are these: at 0.1 µM.
The target is the same in experiment [7]. The conditions noted are these: at 1 µM.
The target of experiment [8] is Fibroblast growth factor receptor 3 (Homo sapiens) (UniProt P22607). The conditions noted are these: at 0.1 µM.
Experiment [9] has the same target. The conditions noted are these: at 1 µM.
Experiment [10] has as its target Fibroblast growth factor receptor 4 (Homo sapiens) (UniProt P22455). The conditions noted are these: at 0.1 µM.
For experiment [11] the target is unchanged. The following applies: at 1 µM.
Experiment [12] has as its target Tyrosine-protein kinase Fgr (Homo sapiens) (UniProt P09769). The conditions noted are these: at 0.1 µM.
Experiment [13] shares this target. The conditions noted are these: at 1 µM.
For experiment [14], the target named is Vascular endothelial growth factor receptor 1 (Homo sapiens) (UniProt P17948). The conditions noted are these: at 0.1 µM.
The target is the same in experiment [15]. The following applies: at 1 µM.
For experiment [16], the target named is Receptor-type tyrosine-protein kinase FLT3 (Homo sapiens) (UniProt P36888). The conditions noted are these: at 0.1 µM.
Experiment [17] has the same target. The conditions noted are these: at 1 µM.
The subject of experiment [18] is T1, Receptor-type tyrosine-protein kinase FLT3 (Homo sapiens), P36888 [D835Y].
T1 sequence (whole entry): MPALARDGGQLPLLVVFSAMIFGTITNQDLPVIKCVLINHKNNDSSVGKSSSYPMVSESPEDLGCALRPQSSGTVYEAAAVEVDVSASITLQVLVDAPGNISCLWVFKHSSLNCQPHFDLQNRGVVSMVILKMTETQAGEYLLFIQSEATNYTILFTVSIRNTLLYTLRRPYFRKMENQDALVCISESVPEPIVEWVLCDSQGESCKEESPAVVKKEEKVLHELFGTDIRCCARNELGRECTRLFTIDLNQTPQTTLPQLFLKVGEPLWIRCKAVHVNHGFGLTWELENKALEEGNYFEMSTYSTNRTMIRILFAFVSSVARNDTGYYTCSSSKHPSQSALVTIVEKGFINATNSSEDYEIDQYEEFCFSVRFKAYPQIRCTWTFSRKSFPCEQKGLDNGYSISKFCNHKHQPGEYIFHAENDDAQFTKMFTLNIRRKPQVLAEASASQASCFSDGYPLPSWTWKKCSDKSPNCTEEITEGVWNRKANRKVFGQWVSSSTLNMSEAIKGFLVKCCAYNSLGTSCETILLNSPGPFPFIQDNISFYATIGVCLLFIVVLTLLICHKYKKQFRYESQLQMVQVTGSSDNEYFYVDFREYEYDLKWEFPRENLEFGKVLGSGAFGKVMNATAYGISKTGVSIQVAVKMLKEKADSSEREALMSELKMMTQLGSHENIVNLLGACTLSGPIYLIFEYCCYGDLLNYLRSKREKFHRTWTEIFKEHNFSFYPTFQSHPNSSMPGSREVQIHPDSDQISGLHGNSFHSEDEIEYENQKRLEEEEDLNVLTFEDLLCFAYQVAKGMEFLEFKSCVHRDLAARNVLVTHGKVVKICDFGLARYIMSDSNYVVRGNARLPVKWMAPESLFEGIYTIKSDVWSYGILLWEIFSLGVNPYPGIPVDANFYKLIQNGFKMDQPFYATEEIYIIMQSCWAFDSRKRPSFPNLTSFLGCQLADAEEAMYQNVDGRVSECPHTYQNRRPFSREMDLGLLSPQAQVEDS
The following applies: at 0.1 µM.

Experiment [19] concerns the target Non-receptor tyrosine-protein kinase TYK2 (Homo sapiens) (UniProt P29597). The conditions noted are these: at 1 µM.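 Note: values are mean percent inhibition of TYK2 kinase.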
Experiment [20] has as its target T2, Tyrosine-protein kinase receptor TYRO3 (Homo sapiens) (UniProt Q06418).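 Note: reported percentages are averaged inhibition values of TYRO3 kinase activity.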
T2 sequence (whole entry): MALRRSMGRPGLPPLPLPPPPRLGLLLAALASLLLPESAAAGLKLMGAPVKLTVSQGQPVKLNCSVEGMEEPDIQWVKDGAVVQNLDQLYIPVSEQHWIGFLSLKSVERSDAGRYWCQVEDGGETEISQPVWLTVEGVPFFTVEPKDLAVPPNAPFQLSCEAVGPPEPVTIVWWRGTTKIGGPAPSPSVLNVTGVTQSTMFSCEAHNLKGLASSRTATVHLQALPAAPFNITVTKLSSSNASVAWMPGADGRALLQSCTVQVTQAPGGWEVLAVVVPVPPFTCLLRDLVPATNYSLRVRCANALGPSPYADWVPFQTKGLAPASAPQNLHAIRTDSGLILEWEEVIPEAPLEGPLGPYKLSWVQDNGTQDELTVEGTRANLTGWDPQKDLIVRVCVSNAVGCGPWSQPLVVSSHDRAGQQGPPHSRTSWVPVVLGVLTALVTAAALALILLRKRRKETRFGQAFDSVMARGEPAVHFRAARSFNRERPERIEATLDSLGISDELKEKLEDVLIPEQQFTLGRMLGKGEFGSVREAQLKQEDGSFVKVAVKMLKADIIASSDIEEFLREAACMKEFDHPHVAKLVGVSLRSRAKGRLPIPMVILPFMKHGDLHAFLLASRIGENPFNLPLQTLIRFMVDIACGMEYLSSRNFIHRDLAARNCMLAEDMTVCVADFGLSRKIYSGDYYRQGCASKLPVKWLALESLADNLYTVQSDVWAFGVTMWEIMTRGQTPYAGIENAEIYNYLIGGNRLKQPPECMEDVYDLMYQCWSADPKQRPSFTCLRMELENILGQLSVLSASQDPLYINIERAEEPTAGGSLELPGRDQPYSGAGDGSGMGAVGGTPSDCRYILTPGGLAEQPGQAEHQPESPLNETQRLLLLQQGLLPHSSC
The conditions noted are these: at 0.1 µM.

The record followed here is ChEMBL document CHEMBL1961873, “Compounds: GSK PKIS; Assays: Nanosyn kinase panel” (2012).

Molecules are shown by their SMILES.

Tyrosine-protein kinase Fer (Homo sapiens), sequence (P16591 whole entry, looked up): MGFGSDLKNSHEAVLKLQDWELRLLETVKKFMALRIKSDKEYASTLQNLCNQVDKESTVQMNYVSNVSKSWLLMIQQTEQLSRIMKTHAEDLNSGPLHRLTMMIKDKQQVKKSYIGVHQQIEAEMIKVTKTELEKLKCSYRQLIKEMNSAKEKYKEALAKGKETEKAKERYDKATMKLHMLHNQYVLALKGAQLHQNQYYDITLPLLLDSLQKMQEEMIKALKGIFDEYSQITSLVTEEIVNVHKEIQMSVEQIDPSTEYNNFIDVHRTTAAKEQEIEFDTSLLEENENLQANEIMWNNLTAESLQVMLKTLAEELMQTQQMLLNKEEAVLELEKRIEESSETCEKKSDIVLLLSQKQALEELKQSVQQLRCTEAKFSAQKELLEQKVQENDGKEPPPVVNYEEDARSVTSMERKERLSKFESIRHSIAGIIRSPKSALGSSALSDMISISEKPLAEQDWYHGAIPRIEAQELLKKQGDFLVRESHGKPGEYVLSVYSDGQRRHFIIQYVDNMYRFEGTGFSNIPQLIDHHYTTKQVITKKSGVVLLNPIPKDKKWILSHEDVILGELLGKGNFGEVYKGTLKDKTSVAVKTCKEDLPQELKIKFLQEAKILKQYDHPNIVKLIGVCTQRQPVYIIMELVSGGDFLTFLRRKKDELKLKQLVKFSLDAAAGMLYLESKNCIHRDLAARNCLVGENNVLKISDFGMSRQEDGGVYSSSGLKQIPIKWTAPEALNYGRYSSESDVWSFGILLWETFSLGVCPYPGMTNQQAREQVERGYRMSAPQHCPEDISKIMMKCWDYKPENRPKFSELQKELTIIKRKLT
Vascular endothelial growth factor receptor 1 (Homo sapiens), sequence (P17948 whole entry): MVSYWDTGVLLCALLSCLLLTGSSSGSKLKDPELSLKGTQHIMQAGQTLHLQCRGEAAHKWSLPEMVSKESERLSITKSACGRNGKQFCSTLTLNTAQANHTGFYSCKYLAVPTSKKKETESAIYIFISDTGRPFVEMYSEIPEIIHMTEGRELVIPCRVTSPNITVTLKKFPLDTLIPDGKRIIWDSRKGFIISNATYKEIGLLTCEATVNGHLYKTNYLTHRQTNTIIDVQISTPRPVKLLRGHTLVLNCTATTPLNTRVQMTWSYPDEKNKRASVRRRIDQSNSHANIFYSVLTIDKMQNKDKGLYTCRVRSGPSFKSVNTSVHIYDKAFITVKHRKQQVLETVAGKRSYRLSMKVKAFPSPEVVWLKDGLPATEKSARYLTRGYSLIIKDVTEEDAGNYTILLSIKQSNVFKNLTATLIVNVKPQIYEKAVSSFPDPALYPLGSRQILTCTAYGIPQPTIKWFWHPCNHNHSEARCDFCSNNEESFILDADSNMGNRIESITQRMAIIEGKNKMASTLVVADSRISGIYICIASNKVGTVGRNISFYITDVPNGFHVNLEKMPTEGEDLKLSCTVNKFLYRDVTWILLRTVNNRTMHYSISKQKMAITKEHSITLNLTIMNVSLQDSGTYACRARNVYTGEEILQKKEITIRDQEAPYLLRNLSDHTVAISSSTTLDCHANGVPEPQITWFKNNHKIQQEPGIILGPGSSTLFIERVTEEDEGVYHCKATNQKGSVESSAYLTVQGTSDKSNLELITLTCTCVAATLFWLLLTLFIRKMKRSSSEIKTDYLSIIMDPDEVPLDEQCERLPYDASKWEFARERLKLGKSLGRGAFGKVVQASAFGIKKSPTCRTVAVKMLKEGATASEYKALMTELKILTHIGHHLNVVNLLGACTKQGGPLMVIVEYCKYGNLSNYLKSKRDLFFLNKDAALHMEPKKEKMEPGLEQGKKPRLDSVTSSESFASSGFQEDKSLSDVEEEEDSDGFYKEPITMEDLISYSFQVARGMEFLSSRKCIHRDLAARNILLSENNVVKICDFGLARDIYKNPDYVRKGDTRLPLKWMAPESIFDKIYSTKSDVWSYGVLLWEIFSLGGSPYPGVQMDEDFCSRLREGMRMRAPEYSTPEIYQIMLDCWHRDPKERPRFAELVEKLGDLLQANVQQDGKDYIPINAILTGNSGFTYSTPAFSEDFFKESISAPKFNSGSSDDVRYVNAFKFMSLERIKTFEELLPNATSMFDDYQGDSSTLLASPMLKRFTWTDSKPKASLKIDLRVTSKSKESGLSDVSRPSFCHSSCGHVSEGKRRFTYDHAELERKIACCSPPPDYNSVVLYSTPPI
Tyrosine-protein kinase Fgr (Homo sapiens), sequence (P09769 2-529 limits assumed): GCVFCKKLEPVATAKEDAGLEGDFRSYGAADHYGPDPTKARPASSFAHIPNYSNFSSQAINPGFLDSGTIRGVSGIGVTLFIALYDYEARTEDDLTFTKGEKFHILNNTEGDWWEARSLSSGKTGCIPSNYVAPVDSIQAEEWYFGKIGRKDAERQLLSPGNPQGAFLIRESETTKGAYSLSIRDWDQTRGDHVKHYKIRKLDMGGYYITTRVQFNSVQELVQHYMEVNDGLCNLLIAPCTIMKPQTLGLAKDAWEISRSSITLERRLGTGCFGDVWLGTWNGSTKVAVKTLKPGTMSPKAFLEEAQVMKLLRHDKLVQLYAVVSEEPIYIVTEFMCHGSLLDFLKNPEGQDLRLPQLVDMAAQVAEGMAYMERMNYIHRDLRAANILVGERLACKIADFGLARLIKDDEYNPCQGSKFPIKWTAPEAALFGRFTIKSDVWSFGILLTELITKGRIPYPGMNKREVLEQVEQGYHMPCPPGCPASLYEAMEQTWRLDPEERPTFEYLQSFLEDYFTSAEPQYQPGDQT
Non-receptor tyrosine-protein kinase TYK2 (Homo sapiens), sequence (P29597 whole entry): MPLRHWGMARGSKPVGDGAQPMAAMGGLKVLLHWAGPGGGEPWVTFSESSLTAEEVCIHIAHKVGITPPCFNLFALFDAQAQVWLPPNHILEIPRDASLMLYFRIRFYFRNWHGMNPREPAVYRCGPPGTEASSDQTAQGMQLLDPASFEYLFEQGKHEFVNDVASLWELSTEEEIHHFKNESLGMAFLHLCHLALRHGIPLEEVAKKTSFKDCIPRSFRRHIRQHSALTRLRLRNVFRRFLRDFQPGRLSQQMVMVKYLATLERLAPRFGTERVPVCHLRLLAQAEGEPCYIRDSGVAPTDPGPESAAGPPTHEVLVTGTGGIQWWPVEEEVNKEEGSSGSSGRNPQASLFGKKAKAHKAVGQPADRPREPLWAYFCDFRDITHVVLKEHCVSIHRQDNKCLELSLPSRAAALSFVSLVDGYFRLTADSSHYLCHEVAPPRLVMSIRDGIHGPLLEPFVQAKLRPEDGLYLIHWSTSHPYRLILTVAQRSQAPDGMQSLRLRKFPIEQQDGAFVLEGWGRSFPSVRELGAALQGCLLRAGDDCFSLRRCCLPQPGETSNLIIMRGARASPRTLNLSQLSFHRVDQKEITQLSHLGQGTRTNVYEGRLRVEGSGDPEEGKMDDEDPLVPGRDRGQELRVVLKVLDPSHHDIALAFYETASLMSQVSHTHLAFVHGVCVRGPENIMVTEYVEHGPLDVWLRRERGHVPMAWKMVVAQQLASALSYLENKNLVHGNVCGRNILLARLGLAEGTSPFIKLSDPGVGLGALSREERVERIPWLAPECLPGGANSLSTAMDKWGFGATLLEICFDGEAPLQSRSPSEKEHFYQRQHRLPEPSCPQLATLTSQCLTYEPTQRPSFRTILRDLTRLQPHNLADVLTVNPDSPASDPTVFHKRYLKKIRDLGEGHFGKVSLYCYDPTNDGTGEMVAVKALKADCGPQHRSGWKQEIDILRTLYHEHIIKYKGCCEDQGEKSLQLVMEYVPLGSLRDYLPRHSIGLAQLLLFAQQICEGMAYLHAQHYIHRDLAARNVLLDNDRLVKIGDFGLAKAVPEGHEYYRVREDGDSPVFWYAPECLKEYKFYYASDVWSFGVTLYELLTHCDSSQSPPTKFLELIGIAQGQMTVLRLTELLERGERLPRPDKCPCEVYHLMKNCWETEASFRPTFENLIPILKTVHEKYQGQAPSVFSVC
Fibroblast growth factor receptor 2 (Homo sapiens), sequence (P21802 22-821 limits assumed): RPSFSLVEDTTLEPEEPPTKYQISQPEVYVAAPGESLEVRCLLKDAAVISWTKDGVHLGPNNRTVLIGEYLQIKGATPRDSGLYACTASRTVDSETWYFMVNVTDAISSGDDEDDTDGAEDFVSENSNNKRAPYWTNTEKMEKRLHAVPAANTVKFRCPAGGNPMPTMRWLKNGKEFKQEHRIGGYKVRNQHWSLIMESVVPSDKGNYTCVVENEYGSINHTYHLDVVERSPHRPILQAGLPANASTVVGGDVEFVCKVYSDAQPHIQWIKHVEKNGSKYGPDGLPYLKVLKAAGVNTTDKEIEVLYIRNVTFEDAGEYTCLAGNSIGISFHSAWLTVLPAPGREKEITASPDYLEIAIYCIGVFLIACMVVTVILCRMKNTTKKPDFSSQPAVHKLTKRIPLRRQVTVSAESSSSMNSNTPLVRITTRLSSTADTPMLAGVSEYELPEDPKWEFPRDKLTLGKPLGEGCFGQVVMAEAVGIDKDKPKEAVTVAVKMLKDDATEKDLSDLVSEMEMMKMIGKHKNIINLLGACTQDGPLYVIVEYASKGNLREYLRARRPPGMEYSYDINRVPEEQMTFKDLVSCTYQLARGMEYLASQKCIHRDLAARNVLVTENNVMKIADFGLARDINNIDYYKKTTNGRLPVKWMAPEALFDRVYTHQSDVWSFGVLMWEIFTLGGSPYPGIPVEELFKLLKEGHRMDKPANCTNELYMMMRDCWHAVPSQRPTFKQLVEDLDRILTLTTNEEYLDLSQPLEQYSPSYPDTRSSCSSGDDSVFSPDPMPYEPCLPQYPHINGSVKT

Take `Nc1nccc(C#Cc2cncnc2Nc2ccc(OCc3cccc(F)c3)c(Cl)c2)n1`: the inhibition in experiment [1] worked out at 3.48%; in [2], 3.46%; in experiment [3] it was 4.65%; in experiment [4], 5.53%; in [5], 4.02%; in experiment [6], 4.45%. The inhibition in experiment [7] is 8.42%; in experiment [8] it was 5.34%; in [9], 5.62%; in experiment [10], 2.52%; in experiment [11], -2.31%; in experiment [12] it was 0.12%. Also, the inhibition worked out at 4.81% in experiment [13]; 2.06% in experiment [14]; 3.36% in experiment [15]; 0.89% in experiment [16]; 3.87% in experiment [17]; 3.95% in experiment [18]. Besides, the inhibition in experiment [19] was -1.09%; in [20] it was 3.02%.
For the compound `CCS(=O)(=O)c1ccc(OC)c(Nc2ncc(-c3cccc(OC)c3)o2)c1`, the inhibition was found to be 3.8% in [1]; 1.8% in [2]; 2.42% in [3]; 9.22% in experiment [4]; 40.2% in experiment [5]; 30.9% in [6]. In addition, the inhibition in experiment [7] amounted to 68.2%; in experiment [8], 28.7%; in [9] it was 70%; in [10], 2.6%; in experiment [11] it was 7.65%; in [12], 19.9%. Besides, the inhibition stood at 65.2% in experiment [13]; 9.91% in experiment [14]; 55.9% in experiment [15]; 16.3% in [16]; 68% in experiment [17]; 29.4% in experiment [18]. Besides, the inhibition was -4.34% in [19] and 7.64% in experiment [20].
Consider `NC(=O)c1sc(-n2cnc3ccccc32)cc1OCc1ccccc1Br`, for which the inhibition in experiment [1] was found to be 3.22%; in experiment [2], 2.73%; in experiment [3], 4.01%; in experiment [4] it was 6.09%; in [5], 6.22%; in [6] it was 5.8%. In addition, the inhibition worked out at 4.79% in [7]; 5.69% in experiment [8]; 4.87% in experiment [9]; 1.18% in [10]; 0.92% in experiment [11]; 1.44% in experiment [12]. The inhibition was 6.14% in experiment [13]; -0.01% in experiment [14]; 4.57% in experiment [15]; 2.74% in experiment [16]; 1% in [17]; -6.76% in experiment [18]. Further, the inhibition in experiment [19] was -4.77%; in experiment [20], 1.17%.
In the case of `CCn1c(-c2nonc2N)nc2c(C#CC(C)(C)O)nc(OCCNC)cc21`, the inhibition in experiment [1] came out at 1.17%; in experiment [2], 4.11%; in experiment [3], 4.46%; in [4], 6.92%; in experiment [5] it was 5.9%; in [6], 5.4%. The inhibition in [7] is 6.92%; in [8] it was 7.79%; in experiment [9] it was 3.95%; in experiment [10], 4.43%; in experiment [11], 1.88%; in experiment [12], 0.15%. The inhibition in experiment [13] is 3.62%; in experiment [14], 1.71%; in experiment [15], 10.2%; in [16] it was 1.46%; in [17], 4.57%; in experiment [18], -1.99%. For the same compound, the inhibition in experiment [19] is -2.59%; in experiment [20], 2.56%.
As for `Nc1nccc(-c2c(-c3ccc(F)cc3)ncn2CCCN2CCOCC2)n1`, the inhibition in experiment [1] turned out to be 5.14%; in [2] it was 3.13%; in [3], 2.03%; in [4], 1.48%; in experiment [5], 1.16%; in [6], 2.81%. Moreover, the inhibition is 5.14% in experiment [7]; 4.29% in experiment [8]; 2.08% in experiment [9]; -1.03% in [11]; 2.89% in [12]; 3.22% in experiment [13]. The inhibition was 0.15% in [14]; -0.18% in experiment [15]; -0.59% in [16]; 3.31% in experiment [17]; -5.08% in [18]; -1.83% in [19]. Further, the inhibition in experiment [20] was 3.82%.

A word on the inhibition: it is the drop in the measured response relative to a control, in per cent.
